In the supplement of paper PMC8728848:
This is one part of a sample in which the strongest signals are shown more often than they occur.

Key:
Assay in all cases: glycan array binding signal (z-score within array); higher = stronger binding
Details in all cases: glycan notation: IUPAC condensed, linker removed
Fuc(a1-2)Gal(b1-4)Glc = molecular target: Fuc(a1-2)Gal(b1-4)Glc
Method in brief: (§1)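 Glycan array data were curated from 3228 arrays in the Consortium for Functional Glycomics database and kept only where the protein sequence was available. Glycan names were converted to IUPAC-condensed notation, and columns mapping to the same glycan were averaged. The binding signal is a within-array Z-score, averaged across arrays of the same protein sequence at different concentrations or buffers and across linkers. Negative Z-scores can be read as non-binding.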

[1] = molecular target: Fuc(a1-2)Gal(b1-4)GlcNAc(b1-2)[Fuc(a1-2)Gal(b1-4)GlcNAc(b1-4)]Man(a1-3)[Fuc(a1-2)Gal(b1-4)GlcNAc(b1-2)Man(a1-6)]Man(b1-4)GlcNAc(b1-4)GlcNAc
Method in brief: as §1

[2] = molecular target: Fuc(a1-2)Gal(b1-4)GlcNAc(b1-6)GalNAc
Method in brief: as §1

[3] = molecular target: Fuc(a1-2)Gal(b1-4)[Fuc(a1-3)]GlcNAc(b1-2)[Fuc(a1-2)Gal(b1-4)[Fuc(a1-3)]GlcNAc(b1-4)]Man(a1-3)[Fuc(a1-2)Gal(b1-4)[Fuc(a1-3)]GlcNAc(b1-2)Man(a1-6)]Man(b1-4)GlcNAc(b1-4)GlcNAc
Method in brief: as §1

[4] = molecular target: Fuc(a1-2)[Gal(a1-3)]Gal(b1-4)GlcNAc
Method in brief: as §1

[5] = molecular target: Fuc(a1-2)[Gal(a1-3)]Gal(b1-4)GlcNAc(b1-2)Man
Method in brief: as §1

[6] = molecular target: Fuc(a1-2)[GalNAc(a1-3)]Gal(b1-3)GlcNAc
Method in brief: as §1

[7] = molecular target: Fuc(a1-2)[GalNAc(a1-3)]Gal(b1-4)GlcNAc(b1-2)Man(a1-3)[Fuc(a1-2)[GalNAc(a1-3)]Gal(b1-4)GlcNAc(b1-2)Man(a1-6)]Man(b1-4)GlcNAc(b1-4)[Fuc(a1-6)]GlcNAc
Method in brief: as §1

[8] = molecular target: Gal(a1-3)Gal(b1-3)GlcNAc(b1-6)GalNAc
Method in brief: as §1

[9] = molecular target: Gal(a1-3)Gal(b1-4)GlcNAc(b1-3)GalNAc
Method in brief: as §1

[10] = molecular target: Gal(b1-3)GlcNAc(b1-2)[Gal(b1-3)GlcNAc(b1-6)]Man(a1-6)[Gal(b1-3)GlcNAc(b1-2)Man(a1-3)]Man(b1-4)GlcNAc(b1-4)GlcNAc
Method in brief: as §1

[11] = molecular target: Gal(b1-3)[Fuc(a1-4)]GlcNAc(b1-6)GalNAc
Method in brief: as §1

Gal(b1-4)Glc6S = molecular target: Gal(b1-4)Glc6S
Method in brief: as §1

[12] = molecular target: Gal(b1-4)GlcNAc(b1-3)Gal(b1-3)GalNAc
Method in brief: as §1

[13] = molecular target: Gal(b1-4)GlcNAc(b1-3)Gal(b1-4)GlcNAc(b1-2)Man(a1-3)[Gal(b1-4)GlcNAc(b1-3)Gal(b1-4)GlcNAc(b1-2)Man(a1-6)]Man(b1-4)GlcNAc(b1-4)[Fuc(a1-6)]GlcNAc
Method in brief: as §1

[14] = molecular target: Gal(b1-4)GlcNAc(b1-3)Gal(b1-4)GlcNAc(b1-3)Gal(b1-4)GlcNAc(b1-3)Gal(b1-4)GlcNAc(b1-2)Man(a1-3)[Gal(b1-4)GlcNAc(b1-3)Gal(b1-4)GlcNAc(b1-3)Gal(b1-4)GlcNAc(b1-3)Gal(b1-4)GlcNAc(b1-2)Man(a1-6)]Man(b1-4)GlcNAc(b1-4)[Fuc(a1-6)]GlcNAc
Method in brief: as §1

[15] = molecular target: Gal(b1-4)GlcNAc(b1-6)[Gal(b1-4)GlcNAc(b1-3)]GalNAc
Method in brief: as §1

Gal3S(b1-4)Glc6S = molecular target: Gal3S(b1-4)Glc6S
Method in brief: as §1

Gal3S(b1-4)GlcNAc = molecular target: Gal3S(b1-4)GlcNAc
Method in brief: as §1

GalNAc(b1-4)Gal(b1-4)Glc = molecular target: GalNAc(b1-4)Gal(b1-4)Glc
Method in brief: as §1

[16] = molecular target: GalNAc(b1-4)GlcNAc(b1-2)Man(a1-3)[GalNAc(b1-4)GlcNAc(b1-2)Man(a1-6)]Man(b1-4)GlcNAc(b1-4)GlcNAc
Method in brief: as §1

[17] = molecular target: GlcNAc(a1-6)Gal(b1-4)GlcNAc
Method in brief: as §1

[18] = molecular target: GlcNAc(b1-3)Gal(b1-4)GlcNAc(b1-3)Gal(b1-4)GlcNAc(b1-2)Man(a1-3)[GlcNAc(b1-3)Gal(b1-4)GlcNAc(b1-3)Gal(b1-4)GlcNAc(b1-2)Man(a1-6)]Man(b1-4)GlcNAc(b1-4)[Fuc(a1-6)]GlcNAc
Method in brief: as §1

[19] = molecular target: GlcNAc(b1-3)Gal(b1-4)GlcNAc(b1-3)Gal(b1-4)GlcNAc(b1-3)Gal(b1-4)GlcNAc(b1-2)Man(a1-3)[GlcNAc(b1-3)Gal(b1-4)GlcNAc(b1-3)Gal(b1-4)GlcNAc(b1-3)Gal(b1-4)GlcNAc(b1-2)Man(a1-6)]Man(b1-4)GlcNAc(b1-4)[Fuc(a1-6)]GlcNAc
Method in brief: as §1

[20] = molecular target: Man(a1-2)Man(a1-2)Man(a1-6)[Man(a1-3)]Man
Method in brief: as §1

[21] = molecular target: Man(a1-3)[Man(a1-6)]Man(b1-4)GlcNAc(b1-4)[Fuc(a1-6)]GlcNAc
Method in brief: as §1

[22] = molecular target: Neu5Ac(a2-3)Gal(b1-3)GlcNAc(b1-3)GalNAc
Method in brief: as §1

[23] = molecular target: Neu5Ac(a2-3)Gal(b1-4)GlcNAc(b1-2)[Neu5Ac(a2-3)Gal(b1-4)GlcNAc(b1-6)]Man(a1-6)[Neu5Ac(a2-3)Gal(b1-4)GlcNAc(b1-2)Man(a1-3)][GlcNAc(b1-4)]Man(b1-4)GlcNAc(b1-4)GlcNAc
Method in brief: as §1

[24] = molecular target: Neu5Ac(a2-3)Gal(b1-4)GlcNAc(b1-3)Gal
Method in brief: as §1

[25] = molecular target: Neu5Ac(a2-3)Gal(b1-4)GlcNAc(b1-3)Gal(b1-4)GlcNAc(b1-3)GalNAc
Method in brief: as §1

[26] = molecular target: Neu5Ac(a2-3)Gal(b1-4)GlcNAc(b1-3)Gal(b1-4)[Fuc(a1-3)]GlcNAc
Method in brief: as §1

[27] = molecular target: Neu5Ac(a2-3)Gal(b1-4)GlcNAc(b1-6)[Neu5Ac(a2-3)Gal(b1-3)]GalNAc
Method in brief: as §1

[28] = molecular target: Neu5Ac(a2-3)Gal(b1-4)[Fuc(a1-3)]GlcNAc(b1-3)Gal(b1-4)GlcNAc
Method in brief: as §1

[29] = molecular target: Neu5Ac(a2-3)Gal(b1-4)[Fuc(a1-3)]GlcNAc(b1-3)GalNAc
Method in brief: as §1

[30] = molecular target: Neu5Ac(a2-3)Gal(b1-4)[Fuc(a1-3)]GlcNAc(b1-6)[Neu5Ac(a2-3)Gal(b1-3)]GalNAc
Method in brief: as §1

[31] = molecular target: Neu5Ac(a2-6)Gal(b1-4)GlcNAc(b1-2)Man(a1-3)[Man(a1-6)]Man(b1-4)GlcNAc(b1-4)GlcNAc
Method in brief: as §1

[32] = molecular target: Neu5Ac(a2-6)Gal(b1-4)GlcNAc(b1-2)Man(a1-3)[Neu5Ac(a2-6)Gal(b1-4)GlcNAc(b1-2)Man(a1-6)]Man(b1-4)GlcNAc(b1-4)GlcNAc
Method in brief: as §1

[33] = molecular target: Neu5Ac(a2-6)Gal(b1-4)GlcNAc(b1-2)Man(a1-3)[Neu5Ac(a2-6)Gal(b1-4)GlcNAc(b1-2)Man(a1-6)]Man(b1-4)GlcNAc(b1-4)[Fuc(a1-6)]GlcNAc
Method in brief: as §1

[34] = molecular target: Neu5Ac(a2-6)Gal(b1-4)GlcNAc(b1-3)Gal(b1-3)GlcNAc
Method in brief: as §1

[35] = molecular target: Neu5Ac(a2-6)Gal(b1-4)GlcNAc(b1-3)Gal(b1-4)GlcNAc(b1-3)Gal(b1-4)GlcNAc(b1-2)Man(a1-3)[Neu5Ac(a2-6)Gal(b1-4)GlcNAc(b1-3)Gal(b1-4)GlcNAc(b1-3)Gal(b1-4)GlcNAc(b1-2)Man(a1-6)]GalNAc
Method in brief: as §1

[36] = molecular target: Neu5Ac(a2-6)Gal(b1-4)GlcNAc(b1-3)Gal(b1-4)GlcNAc(b1-3)GalNAc
Method in brief: as §1

[37] = molecular target: Neu5Ac(a2-6)Gal(b1-4)GlcNAc(b1-3)[Neu5Ac(a2-6)Gal(b1-4)GlcNAc(b1-6)]GalNAc
Method in brief: as §1

[38] = molecular target: Neu5Ac(a2-8)Neu5Ac(a2-8)Neu5Ac(a2-3)[GalNAc(b1-4)]Gal(b1-4)Glc
Method in brief: as §1

[39] = molecular target: Neu5Gc(b2-6)Gal(b1-4)GlcNAc
Method in brief: as §1

B1: ERGIC1-EDTA (Homo sapiens), Q969X5 (protein)
chain: MKFLVNVALVFMVVYISYIYAAAHMHHHHHHDYDIPTTENLYFQGSEVVNELYVDDPDKDSGGKIDVSLNISLPNLHCELVGLDIQDEMGRHEVGHIDNSMKIPLNNGAGCRFEGQFSINKVPGNFHVSTHSATAQPQNPDMTHVIHKLSFGDTLQVQNIHGAFNALGGADRLTSNPLASHDYILKIVPTVYEDKSGKQRYSYQYTVANKEYVAYSHTGRIIPAIWFRYDLSPITVKYTE
glycan array binding signal (z-score) (Fuc(a1-2)Gal(b1-4)Glc): -1.4 | glycan array binding signal (z-score) [1]: 2.88 | glycan array binding signal (z-score) [2]: 1.3 | glycan array binding signal (z-score) [3]: 1.07 | glycan array binding signal (z-score) [4]: -0.089 | glycan array binding signal (z-score) [5]: 0.546 | glycan array binding signal (z-score) [6]: 0.499 | glycan array binding signal (z-score) [7]: 2.25 | glycan array binding signal (z-score) [8]: 0.056 | glycan array binding signal (z-score) [9]: -0.034 | glycan array binding signal (z-score) [10]: 3.15 | glycan array binding signal (z-score) [11]: -0.044 | glycan array binding signal (z-score) (Gal(b1-4)Glc6S): -0.759 | glycan array binding signal (z-score) [12]: -1.26 | glycan array binding signal (z-score) [13]: 2.13 | glycan array binding signal (z-score) [14]: 2.23 | glycan array binding signal (z-score) [15]: -0.361 | glycan array binding signal (z-score) (Gal3S(b1-4)Glc6S): 0.151 | glycan array binding signal (z-score) (Gal3S(b1-4)GlcNAc): -0.117 | glycan array binding signal (z-score) (GalNAc(b1-4)Gal(b1-4)Glc): -0.531 | glycan array binding signal (z-score) [16]: 0.638 | glycan array binding signal (z-score) [17]: -0.295 | glycan array binding signal (z-score) [18]: 0.799 | glycan array binding signal (z-score) [19]: 2.52 | glycan array binding signal (z-score) [20]: -0.459 | glycan array binding signal (z-score) [21]: 2.1 | glycan array binding signal (z-score) [22]: 0.617 | glycan array binding signal (z-score) [23]: -0.63 | glycan array binding signal (z-score) [24]: -0.734 | glycan array binding signal (z-score) [25]: -0.406 | glycan array binding signal (z-score) [26]: -0.82 | glycan array binding signal (z-score) [27]: -0.285 | glycan array binding signal (z-score) [28]: 2.27 | glycan array binding signal (z-score) [29]: 3 | glycan array binding signal (z-score) [30]: 1.03 | glycan array binding signal (z-score) [31]: 1.69 | glycan array binding signal (z-score) [32]: -0.027 | glycan array binding signal (z-score) [33]: 2.07 | glycan array binding signal (z-score) [34]: 0.896 | glycan array binding signal (z-score) [35]: 2.02 | glycan array binding signal (z-score) [36]: 0.381 | glycan array binding signal (z-score) [37]: -1.06 | glycan array binding signal (z-score) [38]: 0.592 | glycan array binding signal (z-score) [39]: -0.624
